Bioassay records as filed in PubChem BioAssay.
This excerpt belongs to a sample that is enriched for hits.
TDP-43 tox inh: qHTS of TDP-43 Inhibitors: NCGC Sytravon Library Screen. yeast TDP-43 toxicity rescue, BacTiter-Glo growth, 24 h. Potency, µM (series often up to 46.1 µM), most hits filed as activators. actives 0.45% (n = 45,000). AID 1347073, 2019; active = well fitted activation curve with a large enough effect; also: 0% is about no effect; nearly all actives have a fitted effect of over 55% in size
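TDP-43-expressing yeast, pregrown in raffinose, seeded at OD600 0.02 in galactose medium with compound for 24 hr at 30 deg C. Growth read by BacTiter-Glo luminescence, so rescue of toxicity appears as activation.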
An asterisk follows results filed as active; i = inactive. Potency is read from the fitted curve at half-maximal effect.

SMILES | TDP-43 tox inh
CCn1cc(C(=O)N2CCN(c3ccc(C(C)=O)cc3)CC2)c2cc(OC)c(OC)cc2c1=O | i
COc1ccccc1C(=O)Nc1cccc(NC(=O)c2ccccc2C)c1 | 14.1µM*
Cc1cc(C)cc(C(=O)Nc2nc3ccccc3[nH]2)c1 | i
CC(=O)c1ccc2c(c1)OCCOCCOc1ccccc1OCCOCCO2 | 15.8µM*
CC(=O)Nc1ccc(N(C(=O)c2ccccn2)C(C(=O)NC2CCCCC2)c2ccc(F)cc2)cc1 (stereo not given) | i
CC(O)(c1cccc(F)c1)c1nc(-c2ccncc2)cs1 (stereo not given) | i
CC(C)c1cccc(-c2csc(C(C)(O)c3ccccc3)n2)c1 (stereo not given) | i
Cc1cnc(NC(=O)CC(C)c2ccccc2)s1 (stereo not given) | i
Cc1c(CNC(=O)C2CCC(=O)N(CCc3ccccc3)C2)cnn1C (stereo not given) | i
Cc1cccc(N2CCN(C(=O)/C=C/c3cccs3)CC2)c1C | 14.1µM*
COc1ccc(NC(=O)C2CC(c3ccccc3O)=NO2)cc1OC (stereo not given) | i
CCOC(=O)C1CCN(C(=O)/C=C/c2cccs2)CC1 | i
CCCCOC(=O)/C=C/c1ccc(OC(=O)OC)c(OC(=O)OC)c1 | i
COc1ccc(Cl)cc1C(=O)OCC(=O)N1CCCC(C)C1 (stereo not given) | i
N/C(=N\OC(=O)c1ccc([N+](=O)[O-])cc1)c1cccnc1 | i
OC(c1ccc(-c2ccccc2)cc1)c1ncc(-c2ccc(C(F)(F)F)cc2)[nH]1 (stereo not given) | i
NC(=O)c1nsc(C(=O)N(c2ccccc2)C(C(=O)NC2CCCCC2)c2ccc(O)cc2)c1N (stereo not given) | i
COC(=O)C(Cc1c[nH]c2ccccc12)NC(=O)C1CC1 (stereo not given) | i
COc1ccc(-n2nc(C(=O)NCC(=O)N3CCC(C)CC3)c3ccccc3c2=O)cc1Cl | 17.8µM*
CC1(C(=O)NS(=O)(=O)c2ccc(F)cc2F)CCN1C(=O)c1ccccc1 (stereo not given) | i
CC(O)(c1cccnc1)c1nc(-c2ccc3c(c2)OCO3)cs1 (stereo not given) | i
Cc1cc(Cl)ccc1C(O)c1ncc(-c2ccccc2Cl)[nH]1 (stereo not given) | i
CN(CC(=O)NCCc1ccc(S(N)(=O)=O)cc1)CC(=O)Nc1ccccc1C(F)(F)F | i
Cc1ccc(S(=O)(=O)CCC(=O)OCc2nnc(-c3ccccc3)o2)cc1 | i
Cc1noc(C)c1C(=O)N1CCC1(C)C(=O)NS(=O)(=O)c1ccc(Cl)cc1 (stereo not given) | i
SMILES | TDP-43 tox inh
COc1ccccc1CNC(=O)C1CCC(=O)N1C(C)C (stereo not given) | i
NC(=O)c1ccc2c(c1)OCCO2 | i
O=C(Nc1ccc(N2CCOCC2)cc1)c1ccc(Br)o1 | i
Cc1cccc(N2CCN(C(=O)c3ccc4[nH]c(C)c(C)c4c3)CC2)c1C | i
COc1cccc(N2CCN(C(=O)c3ccc(CS(=O)c4ccc(C)cc4)o3)CC2)c1 (stereo not given) | i
COc1ccccc1-c1ccc2c(c1)C(C)(Cc1ccc(Cl)c(Cl)c1)C(=O)N2 (stereo not given) | i
C=CCNC(=S)N/N=C/c1ccc(-c2ccc(Cl)cc2Cl)o1 | i
CN(C)C(=O)c1ccc2c(c1[N+](=O)[O-])C(=O)c1ccccc1C2=O | 10µM*
C[C@H](NC(=O)CCCn1nnc2ccccc2c1=O)C(=O)O | i
O=C(NC(=S)NNC(=O)[C@H]1C[C@@H]1c1ccccc1)c1cccc(F)c1 | 12.6µM*
O=C(Nc1ccc(N2CCOCC2)cc1)c1cc2c(s1)CCCCC2 | 15.8µM*
CCOC(=O)C1(CC2CC2)CCN(C(=O)c2cccnc2C)CC1 | i
COc1cccc2cc(C(=O)OCC(=O)NC3CCCC(C)C3C)c(=O)oc12 (stereo not given) | i
COc1ccccc1NC(=O)Cc1nnc(SCC(=O)NC2CCCCC2C)n1C (stereo not given) | i
N/C(Cc1ccc([N+](=O)[O-])cc1)=N\OC(=O)c1ccc2ccccc2c1 | 8.91µM*
COc1ccccc1-c1c(C)nn2c(C(F)(F)F)cc(-c3ccccc3)nc12 | i
COc1ccc(C(=O)c2cc([N+](=O)[O-])ccc2N2CCCC2)cc1 | i
COc1ccc(Br)cc1C(=O)Nc1ccc(N2CCCC2)cc1 | i
COc1ccc(Br)cc1C(=O)NC(=S)Nc1ccc2[nH]c(=O)[nH]c2c1 | i
COc1ccccc1C1CC(c2cccs2)=NN1C(=O)CCC(=O)O (stereo not given) | i
COc1cccc(C(O)c2nc(-c3ccncc3)cs2)c1 (stereo not given) | i
COc1cc(/C=C/C(=O)OC(C)C(=O)Nc2ccc(Cl)cn2)ccc1OC(F)F (stereo not given) | i
CCN(CC)c1cc(C)c2cc(NC(=O)c3ccccc3OC)ccc2n1 | i
COc1ccc(-c2onc(C)c2-c2cnn(-c3ccccc3)c2)c(O)c1C | i
CN(CC1COc2ccccc2O1)C(=S)Nc1ccccc1F (stereo not given) | 11.2µM*
SMILES | TDP-43 tox inh
Cc1ccc(C)c(NS(=O)(=O)c2ccc3[nH]c(=O)oc3c2)c1 | i
COc1ccc(NCc2ccc([N+](=O)[O-])s2)c(OC)c1 | 12.6µM*
Cc1ccc(CC2(C)C(=O)Nc3c(Cl)cccc32)cc1 (stereo not given) | 8.91µM*
Cc1cc(C)c(C#N)c(SCC(O)COc2ccc(Br)cc2)n1 (stereo not given) | 12.6µM*
[O-][n+]1cccc2c(Br)cc(Br)c(O)c21 | 7.94µM*
COc1ccc(NC(=O)Cc2ccsc2)c(OC)c1 | i
CC1(C(=O)NCc2cccc3ccccc23)CCN1C(=O)Cc1ccc(-c2ccccc2)cc1 (stereo not given) | i
CCN(CCCNC(=O)CNC(=O)c1nn(-c2ccc(OC)c(OC)c2)c(=O)c2ccccc12)c1ccccc1 | i
CCNC(=O)Nc1ccc(-n2nc(C)c(C(=O)OCC)c2C)nc1 | i
CC(C)CCNC(=O)C1(C)CCN1Cc1ccc(-c2ccccn2)cc1 (stereo not given) | i
COc1cc(CC(=O)Nc2cc(S(C)(=O)=O)ccc2Cl)cc(OC)c1OC | i
CCN(C(=O)CSc1n[nH]c(-c2cc(Cl)ccc2OC)n1)C1CCS(=O)(=O)C1 (stereo not given) | i
C/C(=N\Nc1ccc(Cl)c(C(=O)O)c1)c1cccc2ccccc12 | i
COc1ccc(C)cc1Nc1nc(-c2c[nH]c3ccccc23)cs1 | i
COCCNC(=S)N/N=C(\C)c1cc2ccccc2o1 | 12.6µM*
CC(=O)c1ccc(NC(=O)CSc2nnc(-c3ccco3)o2)cc1 | i
CCn1c(SCC(=O)NC2CC2)nnc1-c1cccc(OC)c1 | i
Cc1nc(C(F)(F)F)ccc1C(=O)N1CCC1(C)C(=O)NS(=O)(=O)c1cccc(Cl)c1 (stereo not given) | i
CC(C)Oc1ccc(Br)cc1C(=O)N/N=C/c1c[nH]c2ccccc12 | i
NC(=O)COC(=O)C1CSC2(c3ccc(F)cc3)CCC(=O)N12 (stereo not given) | i
CCC(=O)NC(=S)Nc1ccc(OC)cc1OC | i
CCc1nc2nc(C)c(NS(=O)(=O)c3ccc(Cl)cc3)c(=O)n2[nH]1 | i
Cc1cc2c(c(N3CCOCC3)n1)C(=O)OC2 | i
CN(c1nc2ccccc2nc1Cl)S(=O)(=O)c1ccccc1 | 12.6µM*
CN(Cc1ccc(F)cc1)C(=O)C(c1ccccc1)c1ccccc1 | i
